In PubChem BioAssay (NCATS):
Several values for one entry are separate records, joined by “and”; a condition that tells them apart may be missing. Identical values can stand only once. Results filed as inconclusive are left out. Activity calls are given as the source filed them. Unless noted, calls follow the shape of the full dose curve. Bridge positions count the residues as written; N and C are the ends. Square brackets hold non-standard residues; d marks the D form. Peptide text beside a SMILES is read from it. * marks the point of attachment. Ileψ(thiazoline)Cys = CC[C@H](C)[C@H](N)C1=N[C@H](C(=O)*)CS1; d(aIle) = CC[C@H](C)[C@@H](N)C(=O)O; dOrn = NCCC[C@@H](N)C(=O)O

biological target: Glucocorticoid receptor (Homo sapiens) (UniProt P04150); assay: GR-EFC Redistribution (AID 451); conditions: CHO-K1 GR-EFC translocation, beta-gal luminescence, 2 h; also: potency is read from the fitted curve at half-maximal effect
Summary of the method: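 Translocation of GR-ED fusion to nuclear EA restores b-gal, read by luminescence after 1 h room-temperature detection. Engineered CHO-K1 biosensor cells, 1,000/well, exposed 2 h at 37 C to titrations up to 46 uM final.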

Sequence of Glucocorticoid receptor (Homo sapiens) (P04150 whole entry, looked up, the tested form may be a part): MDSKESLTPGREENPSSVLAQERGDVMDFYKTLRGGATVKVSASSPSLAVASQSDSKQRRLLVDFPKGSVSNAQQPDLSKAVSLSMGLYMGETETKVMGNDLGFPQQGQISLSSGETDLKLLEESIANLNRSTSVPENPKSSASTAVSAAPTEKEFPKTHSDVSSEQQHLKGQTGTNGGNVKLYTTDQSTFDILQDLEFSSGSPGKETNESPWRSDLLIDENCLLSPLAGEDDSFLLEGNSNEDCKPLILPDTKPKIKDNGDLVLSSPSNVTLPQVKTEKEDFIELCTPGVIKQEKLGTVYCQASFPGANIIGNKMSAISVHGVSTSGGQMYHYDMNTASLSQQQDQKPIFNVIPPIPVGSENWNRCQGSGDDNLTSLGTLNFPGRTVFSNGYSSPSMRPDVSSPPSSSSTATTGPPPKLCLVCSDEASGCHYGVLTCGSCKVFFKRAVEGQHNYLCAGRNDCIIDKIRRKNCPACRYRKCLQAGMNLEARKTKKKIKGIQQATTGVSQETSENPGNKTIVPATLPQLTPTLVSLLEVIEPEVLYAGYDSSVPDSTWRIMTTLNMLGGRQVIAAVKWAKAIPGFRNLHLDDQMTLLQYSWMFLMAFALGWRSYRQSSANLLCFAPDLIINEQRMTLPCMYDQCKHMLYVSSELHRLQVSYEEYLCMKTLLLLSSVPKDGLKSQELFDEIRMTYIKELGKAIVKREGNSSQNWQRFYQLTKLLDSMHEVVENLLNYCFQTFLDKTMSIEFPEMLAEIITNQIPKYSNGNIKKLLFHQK

Potency, inactive:
CCCCC[C@H](O)/C=C\[C@@H]1[C@H](O)CC(=O)[C@@H]1CCCCCCC(=O)O > 20.6 µM
CC(=C(CCOP(=O)(O)O)SC(=O)c1ccccc1)N(C=O)Cc1cnc(C)nc1N > 20.6 µM
C=C1c2c(Cl)ccc(O)c2C(O)=C2C(=O)[C@@]3(O)C(O)=C(C(N)=O)C(=O)[C@@H](N(C)C)[C@@H]3[C@@H](O)[C@H]12 > 20.6 µM
Nc1nc(=S)c2ncn([C@H]3O[C@@H](CO)[C@@H](O)[C@@H]3O)c2[nH]1 > 20.6 µM
C=C1CC23C[C@H]4[C@@H]5[C@@]6(C)C[C@H](OC(=O)c7ccccc7)[C@@H](OC(C)=O)[C@]57[C@@H]2[C@@H](OC(C)=O)[C@H]1[C@@H](O)[C@H]3[C@H]7N4C6 > 20.6 µM
O=C(N/N=C\c1ccc([N+](=O)[O-])o1)c1ccc(O)cc1 > 20.6 µM
C[C@@H](CNC1CCCCC1)OC(=O)c1ccccc1 > 20.6 µM
Cc1cccc(CN2CCN([C@@H](c3ccccc3)c3ccc(Cl)cc3)CC2)c1 > 20.6 µM
Cc1ccsc1/C=C\C1=NCCCN1C > 20.6 µM
COc1cc(OC)c2c(c1Cl)O[C@@]1(C2=O)[C@H](C)CC(=O)C[C@@H]1OC > 20.6 µM
C[C@H](NCCC(c1ccccc1)c1ccccc1)c1ccccc1 > 20.6 µM
C=CCO[C@@H](Cn1ccnc1)c1ccc(Cl)cc1Cl > 20.6 µM
C#C[C@]1(O)CC[C@@H]2[C@H]3CCC4=CCCC[C@@H]4[C@@H]3CC[C@@]21C > 20.6 µM
CC1(C)[C@@H](OC(=O)CCC(=O)O)CC[C@@]2(C)[C@H]1CC[C@@]1(C)[C@H]2C(=O)C=C2[C@H]3C[C@](C)(C(=O)O)CC[C@]3(C)CC[C@@]21C > 20.6 µM
COc1ccc([C@@H]2CC(=O)c3c(O)cc(O)cc3O2)cc1O > 20.6 µM and > 46 µM

biological target: Mitogen-activated protein kinase 10 (Mus musculus) (UniProt Q61831); assay: JNK3 AlphaScreen Assay (AID 530; active = well fitted curve in either direction with a large enough effect, not every such curve was filed as active;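 also: kinase came from lysate of stimulated human HepG2 cells; signal reports phosphorylation of biotinylated GST-cJun 1-79 at Ser73 with 10 µM ATP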); conditions: JNK3 lysate, c-Jun phosphorylation; series mostly up to 25.6 µM
Summary of the method: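 qHTS titrations with 15 min compound pre-incubation before adding ATP (10 uM final). Read-out: AlphaScreen of Ser73-phosphorylated biotin-GST-cJun using HepG2 lysate JNK3 activated by IL-1β and TNFα.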

Potency, inactive:
C[C@@H]1C[C@H]2[C@@H]3C[C@H](F)C4=CC(=O)C=C[C@@]4(C)[C@]3(F)[C@H](O)C[C@]2(C)[C@@]1(O)C(=O)CO
C[N+]1(C)CCC[C@H]1C(=O)[O-]
C[C@H](O)Cn1cnc2c1c(=O)n(C)c(=O)n2C
CCCCC[C@H](O)/C=C\[C@@H]1[C@H](O)CC(=O)[C@@H]1CCCCCCC(=O)O
CC(C)(CO)[C@H](O)C(=O)NCCC(=O)O
NC[C@@H]1O[C@@H](O[C@H]2[C@H](O)[C@H](O[C@@H]3O[C@H](CO)[C@@H](O)[C@H](N)[C@@H]3O)[C@@H](N)C[C@H]2N)[C@H](N)C[C@@H]1O
S=C(NC1CCCCC1)N1CCC([C@H]2C=NC=N2)CC1
CCc1c(C)[nH]c2c1C(=O)[C@H](CN1CCOCC1)CC2
C=C1c2c(Cl)ccc(O)c2C(O)=C2C(=O)[C@@]3(O)C(O)=C(C(N)=O)C(=O)[C@@H](N(C)C)[C@@H]3[C@@H](O)[C@H]12
CCC(=O)OCC(=O)[C@@]1(OC(=O)CC)[C@H](C)C[C@@H]2[C@@H]3[C@H]([C@@H](O)C[C@@]21C)[C@]1(C)C=CC(=O)C=C1C[C@@H]3Cl
C[C@H](CCC(=O)O)[C@H]1CC[C@@H]2[C@H]3[C@@H](CC[C@@]21C)[C@]1(C)CC[C@H](O)C[C@@H]1C[C@@H]3O
CS(=O)(=O)c1ccc([C@H](O)[C@H](CF)NC(=O)C(Cl)Cl)cc1
CC[C@]1(c2ccccc2)NC(=O)N(C)C1=O
CC[C@H](C)[C@H](N)C1=N[C@H](C(=O)N[C@@H](CC(C)C)C(=O)N[C@@H](CCC(=O)O)C(=O)N[C@@H](C(=O)N[C@H]2CCCCNC(=O)[C@@H](CC(N)=O)NC(=O)[C@@H](CC(=O)O)NC(=O)[C@@H](Cc3cnc[nH]3)NC(=O)[C@@H](Cc3ccccc3)NC(=O)[C@@H]([C@@H](C)CC)NC(=O)[C@@H](CCCN)NC2=O)[C@@H](C)CC)CS1 ({Ileψ(thiazoline)Cys}-LE[d(aIle)]K[dOrn][d(aIle)][dF][dH][dD][dN]; lactam 4-C)
CO[C@@H]1C=CO[C@]2(C)Oc3c(C)c(O)c4c(O)c(c(C=NN5CCN(C)CC5)c(O)c4c3C2=O)NC(=O)C(C)=CC=C[C@H](C)[C@H](O)[C@H](C)[C@H](O)[C@H](C)[C@H](OC(C)=O)[C@H]1C
